Laboratory results published in PMC4336329 (PLoS ONE, 2015).
The whole screen tested about 310,000 compounds, of which about 14,000 (4.5%) showed an effect of 50% or more. Effects have a minus sign here. This excerpt belongs to a sample that is enriched for strong results.

molecular target: human ether-à-go-go-related gene (hERG) potassium channel (human, UniProt Q12809); assay: primary screen, population patch clamp on CHO cells stably expressing hERG; higher = less effect of the substance
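Also: peak tail current of the secondary pulse compared with the same well before compound.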

Sequence of human ether-à-go-go-related gene (hERG) potassium channel (Q12809 whole entry, looked up): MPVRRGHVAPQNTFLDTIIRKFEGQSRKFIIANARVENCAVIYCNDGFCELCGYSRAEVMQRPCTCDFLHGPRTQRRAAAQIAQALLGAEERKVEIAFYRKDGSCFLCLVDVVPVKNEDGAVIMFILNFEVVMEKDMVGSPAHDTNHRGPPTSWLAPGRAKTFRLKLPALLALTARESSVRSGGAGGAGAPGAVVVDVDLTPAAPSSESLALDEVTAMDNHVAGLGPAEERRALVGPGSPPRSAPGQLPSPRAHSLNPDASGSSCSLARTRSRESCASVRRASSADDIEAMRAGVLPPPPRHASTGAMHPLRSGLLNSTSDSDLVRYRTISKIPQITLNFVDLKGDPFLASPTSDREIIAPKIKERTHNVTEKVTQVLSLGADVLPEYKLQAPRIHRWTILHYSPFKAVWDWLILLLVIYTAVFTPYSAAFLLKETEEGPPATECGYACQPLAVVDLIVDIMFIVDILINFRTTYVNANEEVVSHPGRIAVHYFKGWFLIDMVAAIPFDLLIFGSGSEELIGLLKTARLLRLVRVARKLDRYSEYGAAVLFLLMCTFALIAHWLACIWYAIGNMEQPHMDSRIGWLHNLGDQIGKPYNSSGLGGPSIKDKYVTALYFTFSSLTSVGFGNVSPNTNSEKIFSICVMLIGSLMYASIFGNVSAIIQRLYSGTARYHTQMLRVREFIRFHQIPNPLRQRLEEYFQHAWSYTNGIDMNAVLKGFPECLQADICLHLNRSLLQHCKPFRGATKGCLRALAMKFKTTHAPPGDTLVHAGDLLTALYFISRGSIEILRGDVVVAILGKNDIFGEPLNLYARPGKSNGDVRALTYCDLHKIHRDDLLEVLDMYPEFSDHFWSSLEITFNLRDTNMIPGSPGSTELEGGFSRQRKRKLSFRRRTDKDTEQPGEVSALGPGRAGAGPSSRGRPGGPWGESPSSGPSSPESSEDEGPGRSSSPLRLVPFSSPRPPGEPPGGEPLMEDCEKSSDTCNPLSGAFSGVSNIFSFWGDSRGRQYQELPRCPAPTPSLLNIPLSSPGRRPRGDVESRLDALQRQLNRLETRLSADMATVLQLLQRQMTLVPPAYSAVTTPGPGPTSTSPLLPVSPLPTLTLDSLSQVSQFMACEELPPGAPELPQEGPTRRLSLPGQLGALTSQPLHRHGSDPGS

Structure (SMILES)	hERG current change (%, negative = inhibition) at 10uM [%]
COc1ccc(CN2C(=O)Cc3c2nc(N)c2c(N)nc(N4CCOCC4)c(C#N)c32)cc1	-36.8
CCn1c(NC(=O)c2ccc(F)cc2)c2ccccc2nc1=O	-11.7
Cc1cn(S(=O)(=O)c2cc(Br)ccc2Br)cn1	1.08
Cc1cc(NC(=O)C2CCCN2C(=O)Nc2c(C)cccc2C)ccc1-n1cnnn1 (stereo not shown)	-10.9
COc1ccc(N2CCN(C(=O)c3cccn4c(=O)c5ccccc5nc34)CC2)cc1	-60.1
CCOC(=O)C1CCCCN1Cc1cn[nH]c1-c1ccc(F)cc1F (stereo not shown)	1.06
CCOc1ccc(Br)cc1S(=O)(=O)N1CCC(C(N)=O)CC1	-8.56
CN(C)c1ccc(CNn2cnnc2SCc2ccc(F)cc2)cc1	-9.48
Nc1nc(NCc2ccco2)nc(N2CCN(Cc3ccccc3)CC2)c1[N+](=O)[O-]	-41.9
O=C(CN(Cc1ccc(Br)cc1)S(=O)(=O)c1ccccc1)NCc1cccnc1	-17.2
CCc1nc(Nc2ccccc2)c2nnn(Cc3ccccc3)c2n1	8.23
CCN(CC)S(=O)(=O)c1cccc(NC(=O)CNC2CCCCCC2)c1.O=C(O)C(=O)O	-60.8
CC(C)c1ccc(S(=O)(=O)N2CCN(C(=O)c3ccc(N4CCCC4)c([N+](=O)[O-])c3)CC2)cc1	-55.1
COc1ccccc1NC(=O)N1CCC(c2nc3cc(C)c(C)cc3[nH]2)CC1	-53.3
COCCN(Cc1cc2cc3c(cc2nc1Cl)OCO3)C(=O)Nc1ccc(F)cc1	-30
COc1ccc(CCC(=O)N2CCN(C3CCCCC3)CC2)cc1	-69.1
O=C(c1ccco1)N1CCN(Cc2nc3ccc([N+](=O)[O-])cc3c(=O)n2-c2ccccc2F)CC1	-68.3
CCOCCCNC(=O)c1cc(Nc2ccc(OC)cc2OC)nc2ccccc12	-7.58
Cc1ccccc1CN1CCC(CNC(=O)Nc2ccc(F)cc2F)CC1	-31.4
O=C1N(CC(=O)N2CCc3ccccc32)CCN1Cc1ccc(Cl)cc1	-11.8
CN(C)/C=N/c1cnc(C(=O)c2ccc(Cl)cc2)n1C	5.58
CCCCn1c(N)c(N(CCOC)C(=O)CSCc2c(C)noc2C)c(=O)[nH]c1=O	17.1

Structure (SMILES)	hERG current change (%, negative = inhibition) at 10uM [%]
COc1ccc(-c2c(C)nc(N)nc2-c2ccc(OCc3ccc(C)cc3)cc2O)cc1OC	4.25
O=c1oc(-c2ccc(Br)cc2)nc2ccccc12	17.8
CCOC(=O)c1ccc(NCc2ccncc2)cc1	-1.66
CC(C)Oc1cccc(-c2nnc(SCC(=O)Nc3ccc4c(c3)OCCO4)n2N)c1	-8.81
N#Cc1nc(COc2ccc(Br)cc2)oc1NCCN1CCOCC1	-56.6
N#Cc1ccccc1NC(=O)c1ccccc1OCC(=O)Nc1ccc2c(c1)oc1ccccc12	16.2
CCCn1ccnc1SC(C)C(=O)Nc1c(C)n(C)n(-c2ccccc2)c1=O (stereo not shown)	16.9
CCOC(=O)C(=O)Nc1nnc(SCc2ccc(F)cc2)s1	1.7
CC(=O)Nc1ccc(S(=O)(=O)CCC(=O)O)cc1	17.5
CC(C)NC(=O)CSc1nc(N)c(NC(=O)c2ccco2)c(=O)[nH]1	14.7
CN(Cc1ccccn1)Cc1cn(Cc2ccccc2)nc1-c1ccc2c(c1)OCO2	-20.6
CNc1ccc(NC(C)=O)cc1[N+](=O)[O-]	1.68
CCN(CC)S(=O)(=O)c1cccc(NC(=O)c2ccc(C#N)cc2)c1	-35
COCCn1nnnc1CN1CCC(C)CC1	-2.19
CCOC(=O)Nc1ccc2c(c1)OCO2	26.2
COc1ccc(C(=O)N2CCN(C(=O)c3ccncc3)CC2)cc1	12.4
COc1ccc(/C=C(/NC(=O)c2ccc([N+](=O)[O-])cc2)C(=O)NCCCN(C)C)cc1	-93.4
CC1CCCC(C)N1CCCNC(=O)Cn1ncc2c3ccccc3n(C)c2c1=O (stereo not shown)	-36.9
O=C(c1ccc(F)cc1)N1CCN(c2ncccn2)CC1	-1.2
COc1ccc(OC)c(S(=O)(=O)ON2C(=O)c3ccccc3C2=O)c1	6.82
Cc1cc(NS(=O)(=O)c2ccc(NC(=O)CSc3nnc(-c4ccco4)n3C)cc2)nc(C)n1	5.75
CC(=O)Nc1ccc(CN2CCCC(CO)(Cc3cccc(Cl)c3)C2)cc1 (stereo not shown)	-39.2

Structure (SMILES)	hERG current change (%, negative = inhibition) at 10uM [%]
Cc1ccc(NC(=O)CCN2C(=O)c3cccc4cccc(c34)C2=O)cc1	9.71
CN(Cc1ccccc1)C(=O)CN1C(=O)NC(C)(c2ccc(C(C)(C)C)cc2)C1=O (stereo not shown)	-16.8
O=C(CSc1nnc(C2CC2)n1CC1CCCO1)Nc1ccc(Cl)cc1 (stereo not shown)	-56.8
Cc1cc(C)c(C#N)c(SCC(=O)CC(=O)OC(C)C)n1	1.82
O=C(Cn1nnc(-c2ccccc2)n1)Nc1cccc(S(=O)(=O)N2CCCC2)c1	-2.26
CC(C)CCN1CCN(Cc2cccn2-c2ccccn2)CC1CCO (stereo not shown)	-75.5
CCOc1ccccc1Nc1nc(N)nc(CN2CCCCC2C)n1 (stereo not shown)	-50
CCNC(=O)NC(=O)COC(=O)CCc1nc(=O)c2ccccc2n1C	4.87
Cc1ccc(NC(=O)CSc2nc3ccccc3c(=O)n2CCCC(=O)NCCCN2CCOCC2)cc1C	-69.1
COCCNC(=O)CSc1ncnc2sc(-c3ccccc3)cc12	2.83
c1ccc(-c2nc(N3CCN(c4ccccc4)CC3)nc(-n3ccnc3)n2)cc1	-2.66
Cc1c(CC(=O)N2C[C@H]3C[C@@H](C2)c2cccc(=O)n2C3)c(=O)oc2cc(O)c(Cl)cc12	9.44
N#Cc1ccccc1CSCCNC(=O)Cc1c(F)cccc1Cl	15.8
COc1ccc(S(=O)(=O)N2CCN(c3nc(-c4cccnc4)nc4ccccc34)CC2)cc1	-39
CN(CCC#N)C(=O)COC(=O)c1ccc(Cl)c(S(=O)(=O)N(C)c2ccccc2)c1	-58.2
CN1CCN(C(=O)c2cn(-c3ccccc3)nc2-c2cccnc2)CC1	-18.4
O=C(CN(Cc1ccc(Br)cc1)S(=O)(=O)c1ccccc1)NCc1ccccn1	-42
O=C1C=C(c2ccc3ncccc3c2)C[C@@H](c2ccc(Cl)cc2)C1	-3.34
COc1ccccc1-c1cc2nc(C)c(CCC(=O)NCc3ccco3)c(C)n2n1	-43.1
Cc1ccc(-c2c[n+](CC(=O)Nc3c(C)cccc3C)c3n2CCC3)cc1.[Cl-]	14.1
CC(O)CNCCNCc1c(OCc2ccccc2)ccc2ccccc12.Cl (stereo not shown)	-34.6
O=C(Nc1ccccc1N1CCOCC1)c1cccc([N+](=O)[O-])c1	-17.7

Structure (SMILES)	hERG current change (%, negative = inhibition) at 10uM [%]
O=C(NC1CCCC1)C(NS(=O)(=O)c1cccc2nsnc12)c1ccccc1 (stereo not shown)	-10.5
COc1ccccc1Cc1noc(COc2cccc(C)c2C)n1	3.03
Cc1cccc(Nc2nc(N)nc(CN3CCN(C)CC3)n2)c1	-39.2
N=c1c(S(=O)(=O)c2ccccc2)cc2c(=O)n3ccccc3nc2n1C1CCCC1	1.62
CCC1(OC(=O)CN)C(=O)OCc2c1cc1n(c2=O)Cc2cc3ccccc3nc2-1.Cl (stereo not shown)	8.16
Cc1cc(C(=O)CN2C(=O)NC3(CCCc4ccccc43)C2=O)c(C)n1C (stereo not shown)	-13.5
O=C(C1=C[C@@H](C2CC2)C[C@@H](OCCCCO)O1)N1CCN(Cc2ccccc2)CC1	0.7
COc1ccnc(Oc2ccccc2)c1C(N)=O	20.2
O=C(COC(=O)c1ccc(S(=O)(=O)Nc2ccccc2)cc1)NCC1CCCO1 (stereo not shown)	1.33
COc1ccc(C2=NCC(CSc3nccc(=O)[nH]3)S2)cc1 (stereo not shown)	1.52
O=C(c1ccco1)N1CCN(Cc2nc3ccccc3c(=O)n2-c2ccc(F)cc2)CC1	-18.8
COc1ccc(-n2c(SCc3ccc(C#N)cc3)nnc2-c2ccccn2)cc1	-58.3
O=C(c1ccc(Cl)cc1)C1CCCN(Cc2ccc3c(c2)OCCO3)C1 (stereo not shown)	-73.5
O=C(CN1CCN(S(=O)(=O)c2ccc(Cl)s2)CC1)N1CCOCC1	14.4
C[C@H]1C(=O)N(C)CCN1Cc1cn(C)nc1-c1ccc(Oc2ccccc2)cc1	-4.92
Cn1c(=O)[nH]c(=O)c2c1nc(N1CCN(CCO)CC1)n2Cc1ccccc1Cl	-6.38
CN1C(CC(=O)c2ccccc2)CCCC1CC(O)c1ccccc1 (stereo not shown)	-82.4
c1ccc(-c2nc(NCCCn3ccnc3)c3ccccc3n2)cc1	-59.3
CNC(=O)C(=O)NCCCN1CCOCC1	7.92
Cc1cc(N)n2nc(-c3ccc(C(C)(C)C)cc3)cc2n1	8.26
Cc1ccc(CN2C(=O)c3ccccc3Sc3ccc(C(=O)NCCN4CCOCC4)cc32)cc1	-15.2
COc1cc(Cl)ccc1OCc1cc(C(=O)N2C[C@]3(C)C[C@H]2CC(C)(C)C3)no1	-8.91
